{"source": "PubChem BioAssay", "key": {"[1]": {"experiment": "polyglutamine-triggered caspase-3 activation inhibitors, cell-based (AID 1583)", "conditions": "polyglutamine-induced caspase-3 activation, cell assay; stronger effect = higher value;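 tested at 10 µM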"}, "[2]": {"experiment": "suppressors of polyQ aggregation in yeast, 75Q-TubU reporter (AID 1593)", "conditions": "Yeast 75Q polyglutamine aggregation reporter"}, "[3]": {"experiment": "rescue of polyQ-huntingtin neuronal dysfunction in worms, whole organism, C. elegans mechanosensory neurons, N-terminal huntingtin (AID 1599)", "conditions": "touch response, stronger effect = higher value"}, "[4]": {"experiment": "inhibitors of mitochondrial cytochrome c release, biochemical, purified mitochondria (AID 1603);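 also: mouse liver mitochondria challenged with calcium chloride; signal normalized to the plate average as 100%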", "conditions": "stronger effect = lower value"}, "[5]": {"experiment": "inhibitors of polyQ protein aggregation (AID 1604)", "conditions": "polyglutamine-induced protein aggregation inhibition assay; stronger effect = higher value; tested at 2.5 µM"}, "[6]": {"experiment": "enhancers of glutamate uptake in motor neurons, MN-1 cell line (AID 1612);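 also: tested at 1 µM final; 0% = mean of DMSO vehicle wells on each plate; positive means more glutamate uptake than control and negative means less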", "conditions": "MN-1 motor neuron cells, stronger effect = higher value"}, "[7]": {"experiment": "suppressors of polyglutamine aggregation in yeast, 75Q-TubH (AID 1616)", "conditions": "S. cerevisiae 75Q-TubH polyglutamine aggregation suppression; stronger effect = higher value"}, "[8]": {"system": "Hepatitis C virus NS3 helicase", "experiment": "HCV NS3 helicase inhibitors, primary screen, biochemical, fluorescence polarization, LOPAC1280 library (AID 687035; in the data active = inhibition above about 37%)", "conditions": "Purified HCV NS3 helicase, Cy5-dT15 ssDNA binding fluorescence polarization; stronger effect = higher value; concentration not given here"}, "[9]": {"experiment": "Cy5 fluorescence quenching or enhancement artefacts, artefact control for HCV NS3 helicase inhibitor project, biochemical, LOPAC1280 (AID 687037)", "conditions": "Cy5-DNA-NS3h complex fluorescence interference counterscreen"}, "[10]": {"experiment": "inhibitors of Cryptococcus chitosan production, flow cytometry, Cibacron Brilliant Red staining (AID 1347148);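 also: compound exposure lasted three days at 37 degrees C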", "conditions": "Cryptococcus neoformans chitosan, stronger effect = lower value; at 10 µM unless noted"}, "[11]": {"experiment": "reducers of polyQ inclusions in PC12 cells, cell-based, NGF-treated PC12, GFPQ80 (AID 1614);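 also: lower means fewer inclusions and 0 means no inclusions at all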", "conditions": "PC12 NGF-treated GFP-polyQ80 inclusion reduction"}, "[12]": {"experiment": "growth inhibition of DIPG glioma cells, dose response, cell-based, JHH-DIPG-1, MIPE4.0, CellTiter-Glo, qHTS (AID 1347062; cut-off not given, nearly all actives have AC50 up to about 27 µM)", "conditions": "JHH-DIPG-1 viability, CellTiter-Glo ATP luminescence"}, "[13]": {"experiment": "growth inhibition of DIPG glioma cells, dose response, cell-based, SU-DIPG-IV, MIPE4.0, CellTiter-Glo, qHTS (AID 1347063; cut-off not given, nearly all actives have AC50 up to about 30 µM;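 also: compound exposure lasted 48 hours before the viability readout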)", "conditions": "SU-DIPG-IV viability, CellTiter-Glo ATP luminescence"}, "[14]": {"experiment": "viability loss in pontine glioma line – cell-based, SU-DIPG-XXV, MIPE5.0, CellTiter-Glo, qHTS, dose response (AID 1347065; cut-off not given, nearly all actives have AC50 up to about 26 µM;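 also: cells exposed to compound for 48 hours before ATP readout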)", "conditions": "CellTiter-Glo ATP luminescence"}, "[15]": {"experiment": "SU-DIPG-VI glioma cell viability, MIPE4.0 library, CellTiter-Glo luminescence, qHTS (AID 1347066; cut-off not given, nearly all actives have AC50 up to about 30 µM;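 also: cells exposed to compound for 48 hours before readout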)", "conditions": "CellTiter-Glo ATP luminescence"}}, "note": "Inconclusive results are not listed. For some of these results: Measured potencies and affinities stand elsewhere. Calls of active or inactive are those of the source. Unless noted, no rule for the calls is given here.", "data": [{"smiles": "Clc1cc(Cl)c(OCC#CI)cc1Cl", "values": [{"measurement": "inhibition", "setting": "[1]", "result": 55.6, "unit": "%"}, {"measurement": "score", "setting": "[2]", "result": -0.06}, {"measurement": "rescue above control", "setting": "[3]", "result": 11}, {"measurement": "cytochrome c release ratio", "setting": "[4]", "result": 8.98}, {"measurement": "inhibition of aggregation", "setting": "[5]", "result": 58.5, "unit": "%"}, {"measurement": "glutamate uptake change", "setting": "[6]", "result": 15.9, "unit": "%"}, {"measurement": "aggregation suppression score", "setting": "[7]", "result": -0.184}]}, {"smiles": "O=C1NCN(c2ccccc2)C12CCN(CCCC(c1ccc(F)cc1)c1ccc(F)cc1)CC2", "values": [{"measurement": "inhibition", "setting": "[8]", "result": "0% (inactive)"}, {"measurement": "fluorescence ratio (interference)", "setting": "[9]", "result": "1 (inactive)"}, {"measurement": "fold fluorescence", "setting": "[10]", "result": "5.05 [at 105.1 µM] (inactive)"}]}, {"smiles": "CCOc1ccccc1OCC1CNCCO1", "note": "(configuration not stated)", "values": [{"measurement": "inhibition", "setting": "[1]", "result": -5.29, "unit": "%"}, {"measurement": "score", "setting": "[2]", "result": 1.39}, {"measurement": "rescue above control", "setting": "[3]", "result": -3.95}, {"measurement": "cytochrome c release ratio", "setting": "[4]", "result": 1.06}, {"measurement": "inhibition of aggregation", "setting": "[5]", "result": 12.9, "unit": "%"}, {"measurement": "glutamate uptake change", "setting": "[6]", "result": 20.1, "unit": "%"}, {"measurement": "inclusion score", "setting": "[11]", "result": 2}, {"measurement": "aggregation suppression score", "setting": "[7]", "result": 1.38}]}, {"smiles": "Cc1c(-c2ccc(O)cc2)n(Cc2ccc(OCCN3CCCCCC3)cc2)c2ccc(O)cc12", "values": [{"measurement": "outcome", "setting": "[12]", "result": "inactive"}, {"measurement": "outcome", "setting": "[13]", "result": "inactive"}, {"measurement": "AC50", "setting": "[14]", "result": "20.9 µM (active)"}, {"measurement": "outcome", "setting": "[15]", "result": "inactive"}]}]}
